From PubChem
Sampled rows, rich in hits. Any-hit rate of the full collection: about 9.4%.
ELG1 genotoxic: genotoxicity induction in ELG1-luciferase HEK293T cells; Potency, µM (top dose mostly 46 µM), most hits filed as activators; HEK293T ELG1-luciferase reporter, luminescence, 16 h; AID 504466; 330,000 tested, 1.3% active; note: nearly all actives have a fitted effect of over 60% in size
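Luminescence read-out: rising ELG1-luciferase signal, reflecting elevated ELG1 protein under genetic stress, flags genotoxic compounds. Cells were treated for 16 hr at 37 °C before ONE-Glo detection.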
SMN2 splice enh: enhancers of SMN2 splice variant expression. HEK293 SMN2-luciferase splicing reporter, luminescence, 30-36 h. Potency, µM (titrated, usually from 46.1 µM), usual class: activators. 210,000 tested, 2.8% active. AID 1458; note: nearly all actives have a fitted effect of over 55% in size
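qHTS luciferase splicing reporter: luminescence rises when SMN2 exon 7 is included in transfected HEK293 cells. Compound exposure lasted 30-36 h at 37C, with 4.5 mM final sodium butyrate as control, followed by a ONE-Glo read.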
FLuc modulator: inhibits or activates purified firefly luciferase, miR-21 counter-screen; P08659; Potency, µM (doses to about 57.5 µM), hits mostly inhibitors; 360,000 tested, 6.9% active; purified FLuc, Km substrates, luminescence inhibition; note: nearly all actives have a fitted effect of over 55% in size
Target sequence (P08659 whole entry, looked up): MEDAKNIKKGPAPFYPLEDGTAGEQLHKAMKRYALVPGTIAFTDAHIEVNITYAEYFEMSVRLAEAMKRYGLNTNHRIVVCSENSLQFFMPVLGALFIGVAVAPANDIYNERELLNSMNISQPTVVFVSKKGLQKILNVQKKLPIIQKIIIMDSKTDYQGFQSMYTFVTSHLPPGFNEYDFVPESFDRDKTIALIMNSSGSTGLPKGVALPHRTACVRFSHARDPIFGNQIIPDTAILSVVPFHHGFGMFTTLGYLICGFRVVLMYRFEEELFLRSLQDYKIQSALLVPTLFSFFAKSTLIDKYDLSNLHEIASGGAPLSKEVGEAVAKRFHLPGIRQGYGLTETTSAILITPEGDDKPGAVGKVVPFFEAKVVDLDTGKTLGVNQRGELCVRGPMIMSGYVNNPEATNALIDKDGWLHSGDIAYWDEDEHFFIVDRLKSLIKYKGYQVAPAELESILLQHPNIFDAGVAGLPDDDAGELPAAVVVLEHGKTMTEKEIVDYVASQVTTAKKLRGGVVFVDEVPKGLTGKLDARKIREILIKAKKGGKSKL
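Purified P. pyralis luciferase, 10 nM final, with Km-level 10 uM D-luciferin and 10 uM ATP in 50 mM Tris acetate pH 7.5, 10 mM Mg acetate, 0.01% Tween-20, 0.05% BSA; 6-point qHTS titration about 60 µM downward; luminescence read.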
NPC1 prom act: NPC1 promoter activation | Potency, µM (top dose mostly 9.22 µM), hits mostly activators | AID 485313 | 320,000 tested, 2.4% active | Huh7 NPC1 promoter luciferase reporter, 24 h; note: nearly all actives have a fitted effect of over 60% in size
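Stably transfected Huh7 (NPC1 promoter→luciferase), 1500 cells/well in Opti-MEM + 10% FBS, 2 h settle, then compound 24 h at 37 °C. Luminescence after 10 min with Amplite reagent.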
Rab9 promoter act: activates the Rab9 promoter; Huh7 Rab9 promoter-luciferase reporter, luminescence, 24 h; Potency, µM (titrated, usually from 9.22 µM), usual class: activators; 320,000 tested, 2.8% active; AID 485297; note: nearly all actives have a fitted effect of over 60% in size
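Luciferase signal after 10 min detection reagent at ambient indicates Rab9 promoter upregulation; stably transfected Huh7 cells were treated 24 h with compound in DMSO at 37 °C, 5% CO2.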
ELG1 repair inh: inhibitors of ELG1-dependent DNA repair in HEK293T cells | HEK293T ELG1-luciferase reporter, luminescence, 16 h; DNA damage induced by 5-fluorouridine | Potency, µM (titrated, usually from 46.1 µM), most hits filed as inhibitors | 330,000 tested, 2.3% active | AID 504467; note: nearly all actives have a fitted effect of over 55% in size
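In this reporter screen, reduction of luminescence relative to DMSO vehicle indicated activity. Compounds and 5-fluorouridine were added together to 2,000 cells per well, incubated for 16 hr at 37 °C, then developed with ONE-Glo.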
Numbers stand for hits; 0 = inactive; ? = inconclusive; - = no result shown; [ ] = another dose, or the depositor's remark. Calls come from the whole dose curve; as a rule, active = well fitted curve in the direction sought with a large enough effect; inconclusive = small, poorly fitted or top-dose-only effect, or another doubt; inactive = no such curve, though single readings can be large; an effect the other way counts as inactive or inconclusive.

SMILES	ELG1 genotoxic	SMN2 splice enh	FLuc modulator	NPC1 prom act	Rab9 promoter act	ELG1 repair inh
COc1ccc(OCc2cc(C(=O)NC(C)Cn3cncn3)no2)c(Cl)c1 (centres undefined)	?	-	12µM	?	?	?
O=C(O)c1csc(N/N=C/c2ccc(Br)cc2)n1	0	0	5.4µM	0	0	?
CCCn1nnc(NC(=O)c2ccc(-c3cccc(Cl)c3)o2)n1	0	0	17µM	0	?	?
CCCC(=O)Nc1cc(=O)n(C)c(=O)n1C	0	0	0	0	0	0
O=C1ON=C(c2ccccc2)/C1=C/c1ccc(O)cc1	?	-	?	0	0	?
Cc1ccc(NC(=O)Cn2c(-c3cncs3)nc3ccccc32)cc1Br	-	-	0	-	-	-
COc1ccccc1CNC(=O)c1ccc2c(c1)N(Cc1cc(C)ccc1C)C(=O)c1ccccc1S2	-	-	0	-	-	-
COC(=O)c1sc(NC(=S)NC(=O)c2ccccc2F)nc1C	?	0	8.5µM	?	1µM	?
NC(=O)c1nsc(C(=O)N(c2cccc(F)c2)C(C(=O)NC2CCCC2)c2ccc(O)cc2)c1N (centres undefined)	0	-	0	0	0	0
COCCCn1c(SCC(=O)Nc2ccc(C(=O)OC)cc2)nc2ccccc2c1=O	0	0	0	0	0	0
O=C(Cc1ccccc1)Nc1ccc(NC(=O)C2CCCCC2)nc1	0	-	0	0	0	5.2µM
O=C(/C=C/c1ccccc1Cl)N1CCCN(C(=O)/C=C/c2ccccc2Cl)CC1	0	0	19µM	0	0	0
O=c1c(-c2cc3ccccc3o2)[n+]([O-])c2ccccc2n1OCc1ccccn1	?	?	12µM	?	?	?
O=C(N/N=C/c1cccc2ccccc12)c1cccnc1	0	-	15µM	0	0	?
C=CCn1c(C)cc(-c2csc(NC)n2)c1C	0	0	0	0	0	0
CC(=O)Nc1ccc2[nH]ccc2c1	0	-	0	0	0	0
CCC(CC)c1nnc(NC(=O)c2cc(-c3ccccc3)nc3ccccc23)s1	0	-	0	0	0	0
Cc1ccc(-c2nnc(-c3ccccc3S(=O)(=O)Cc3ccc(Cl)cc3)o2)cc1	0	0	0	0	0	0
O=C(Nc1ccccc1NC(=O)c1csnn1)c1csnn1	0	-	0	0	0	0
CCCOC(=O)c1ccc(Oc2cn[nH]c2-c2ccc(OCC(=O)NN)cc2O)cc1	0	-	0	0	0	18µM
c1ccc2oc(-c3[nH]ncc3CN3CCSCC3)cc2c1	0	-	0	0	0	0
CCOC(=O)c1c(C)n(-c2ccc(OC)cc2)c2ccc(OC(=O)COc3ccccc3)cc12	-	0	0	-	-	-
COc1ccc(-c2c(=O)n(OCc3nc4ccccc4[nH]3)c3ccccc3[n+]2[O-])cc1	0	-	?	0	0	?
COCCCNc1ncnc2c1[nH]c1ccccc12	0	0	0	0	0	0
CCN(CC)c1ccc(/C=N/NC(=O)c2ccoc2C)cc1	0.731µM	-	1.07µM	0.501µM	?	?
SMILES	ELG1 genotoxic	SMN2 splice enh	FLuc modulator	NPC1 prom act	Rab9 promoter act	ELG1 repair inh
Cc1csc(NC(=O)c2ccc3ccccc3n2)n1	?	-	1.07µM	0.501µM	1.12µM	?
CCC(=O)Nc1nc(C)c(-c2csc(Nc3ccc(C(=O)O)cc3)n2)s1	0	-	16.9µM	0	0	0
Cc1ccc(-n2c(-c3ccc(Cl)cc3)c[n+]3c2CCC3)cc1	0	-	0	0	0	2.9µM
CCc1ccc(C(=O)c2cn(CC(=O)Nc3ccc4c(c3)OCO4)c3ccc(OC)cc3c2=O)cc1	-	0	0	-	-	-
Nc1nccc(/C=C/c2c(Cl)cccc2Cl)n1	0	-	?	0	0	?
Cc1ncsc1C(=O)Nc1nc2c(s1)CCCC2	?	11.2µM	7.57µM	2.51µM	1µM	?
COc1ccc(C(=O)Nc2ccc(NC(=O)c3cccs3)cn2)cc1	?	-	0	0	0	?
Cc1occc1C(=O)N/N=C/c1ccccc1[N+](=O)[O-]	?	-	9.53µM	3.16µM	3.98µM	?
Cc1ccc2c(c1)c1nnc(SCC(=O)N3CCCc4ccccc43)nc1n2CC(=O)O	?	-	6.75µM	3.55µM	3.55µM	?
COCCn1c(SCC(=O)Nc2ccccc2)nc2c(oc3ccccc32)c1=O	23µM	0	0	0	0	?
C=CCOc1ccc(-c2n[nH]c(=S)o2)cc1	0	-	24µM	0	0	?
CC(C)Oc1ccc(C(=O)Nc2ccc3c(c2)n(C)c(=O)n3C)cc1	23.1µM	-	12µM	0	0	?
COc1ccc2sc(-c3ccc(S(C)(=O)=O)cc3)c(C(=O)NCCc3c[nH]c4ccccc34)c2c1	0	-	-	-	-	18µM
Cc1cc(C(=O)C(C)OC(=O)c2ccc(NC(=O)CC#N)cc2)c(C)n1-c1ccccc1 (centres undefined)	0	-	16.9µM	0	0	?
C[C@]12C[C@H](O)C3[C@@H](CCC4=CC(=O)CC[C@@]43C)[C@@H]1CC[C@@H]2C(=O)CO (some centres undefined)	-	0	-	-	-	-
O=C1NC(=S)S/C1=C/c1ccc(Oc2cnccn2)cc1	0	0	21µM	0	?	0
O=C(Nc1cccc(-c2nn[nH]n2)c1)c1cccs1	0	-	?	2.8µM	?	?
O=C(Nc1ccc(F)cc1F)c1ccc2c(c1)OCCO2	?	-	4.8µM	0.5µM	0.63µM	?
O=C(N/N=C/C(Br)=C/c1ccccc1)c1cc(-c2ccco2)[nH]n1	0	0	?	0	0	0
Cc1cc(C)c(C(=O)/C=C/c2ccc3c(c2)OCO3)c(=O)[nH]1	0	-	0	0	0	?
CCOC(=O)Cc1csc(NC(=O)c2sc3nc4c(C)cc(C)cc4cc3c2N)n1	?	22.4µM	?	0	0	0
Cc1ccsc1/C=N/NC(=O)C(O)c1ccccc1 (centres undefined)	0	-	0	0	0	0
O=C(NCc1cccnc1)/C(=C\c1ccc(-c2ccc(Br)cc2)o1)S(=O)(=O)c1ccccc1	0	0	0	0	0	20.6µM
O=C(N/N=C/c1ccc(Cl)cc1)c1n[nH]c2c1CCCC2	8.2µM	-	?	?	0	?
OCCN(CCO)c1nc(-c2ccccc2)nc2c1oc1ccccc12	0	-	0	0	0	23µM
COc1ccccc1C(=O)NCc1ccc(-c2nc3ccccc3s2)cc1	0	0[1.84 µM]	6.01µM	0	?	?
COc1ccccc1C(=O)Nc1nc2nc(C)c(Cc3ccccc3)c(=O)n2[nH]1	-	0	?	-	-	-
COc1ccc(CNC(=O)CCc2c(C)nn(-c3ccc(N4CCCCC4)nn3)c2C)c(OC)c1	-	-	0	-	-	-
